Test results reported in PubChem BioAssay (NCI).
The panel holds about 83,000 compounds, 20% with a hit somewhere; the sample as a whole holds those more often.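 Assay: single dose, 48 h. Readout: percent growth (0 = no net growth; negative = cell death). Active: <10.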 Activity calls are given as the source filed them.

What was measured:
Test in all cases: NCI-60 one-dose screen, 48 h (100 = growth as untreated, 0 = no growth, -100 = all killed)
Conditions in all cases: 10 µM unless noted
T-47D breast = system: T-47D breast
BT-549 breast = system: BT-549 breast
MDA-MB-435 melanoma = system: MDA-MB-435 melanoma
MCF7 breast = system: MCF7 breast
HCC-2998 colon = system: HCC-2998 colon
KM12 colon = system: KM12 colon
HCT-116 colon = system: HCT-116 colon
SW-620 colon = system: SW-620 colon

Measured: growth

Nc1cccc(-c2ccc(COc3ccc(CC4SC(=O)NC4=O)cc3)cc2)c1 (stereo not drawn)
active: MDA-MB-435 melanoma -17.7%
inactive: T-47D breast 50.3% | BT-549 breast 58.7% | MCF7 breast 37.7% | HCC-2998 colon 87.4% | KM12 colon 33.3%

C=C1C(=O)O[C@H]2[C@H]1CC/C(CNC(=O)Cc1c[nH]c3ccccc13)=C\CC[C@@]1(C)O[C@@H]21
active: T-47D breast -9.45% | MDA-MB-435 melanoma 7.96% | HCT-116 colon -11.9%
inactive: BT-549 breast 13.6% | MCF7 breast 17.8% | HCC-2998 colon 60.4% | KM12 colon 47.5%

CCOC(=O)c1nnn(Cc2cc(=O)oc3ccc(O)cc23)c1C
inactive: T-47D breast 98% | BT-549 breast 110% | MDA-MB-435 melanoma 104% | MCF7 breast 92.4% | HCT-116 colon 96% | HCC-2998 colon 97.3% | KM12 colon 102%

O=CCCCOCc1ccccc1
inactive: T-47D breast 102% | BT-549 breast 103% | MDA-MB-435 melanoma 107% | MCF7 breast 91.7% | HCT-116 colon 105% | HCC-2998 colon 94.2% | KM12 colon 102%

Cc1nn(C)c2ncnc(N/N=C/c3cccc(O)c3O)c12
inactive: T-47D breast 19% | BT-549 breast 30.8% | MDA-MB-435 melanoma 24.4% | MCF7 breast 15% | HCT-116 colon 18% | HCC-2998 colon 38.2% | KM12 colon 21.5%

O=C1c2cccnc2C(=O)c2c1c(C(=O)OCCc1ccccn1)c1ccccn21
active: T-47D breast -6.8% | BT-549 breast -35.2% | MDA-MB-435 melanoma -10.7% | MCF7 breast -56.8% | HCT-116 colon -48.3% | HCC-2998 colon -70.3% | KM12 colon 4.35%

CCOC(=O)C/C(=N\Nc1cc(=O)[nH]c2ccc(OC)cc12)C(=O)OCC
inactive: T-47D breast 101% | BT-549 breast 110% | MDA-MB-435 melanoma 99% | MCF7 breast 87.9% | HCT-116 colon 101% | HCC-2998 colon 101% | KM12 colon 99.2%

CN(C)Cc1ccc(NC(=O)c2cncc(C#Cc3cnc(N)c4ncccc34)c2)cc1C(F)(F)F
inactive: T-47D breast 99% | BT-549 breast 102% | HCT-116 colon 47.7%
active: MDA-MB-435 melanoma -75.1% | MCF7 breast -72.4% | HCC-2998 colon 3.86% | KM12 colon -40.4%

Cc1ccc(S(=O)(=O)OCC#CCOS(=O)(=O)c2ccc(C)cc2)cc1
active: T-47D breast -22.9%
inactive: BT-549 breast 54.9% | MDA-MB-435 melanoma 49.3% | MCF7 breast 31% | HCT-116 colon 24.7% | HCC-2998 colon 81.6% | KM12 colon 60.9%

CCN1C(=O)N(c2ccccc2)C2NC(=S)N(/N=C/C=C/c3ccccc3OC)C21 (stereo not drawn)
inactive: T-47D breast 42.3% | BT-549 breast 20.4% | HCC-2998 colon 14.8% | KM12 colon 11.3%
active: MDA-MB-435 melanoma -27.5% | MCF7 breast 7.64% | HCT-116 colon 9.02%

NS(=O)(=O)c1ccc(C(=O)N=Nc2c(O)[nH]c3ccc(Cl)cc23)cc1
inactive: T-47D breast 97.2% | BT-549 breast 98.8% | MDA-MB-435 melanoma 105% | MCF7 breast 89.2% | HCT-116 colon 99.4% | HCC-2998 colon 114% | KM12 colon 102%

COc1ccc(Oc2ccc(/C=C/C(=O)c3ccc(OC)c(OC)c3)cc2)cc1
inactive: T-47D breast 60.8% | BT-549 breast 85.3% | MDA-MB-435 melanoma 90.3% | MCF7 breast 56.3% | HCT-116 colon 69.3% | HCC-2998 colon 104% | KM12 colon 79%

COc1cc(/C=C/c2cc(/C=C/c3ccc(O)c(OC)c3)n(C(=O)Nc3ccc(Cl)cc3)n2)ccc1O
inactive: T-47D breast 18.5%
active: BT-549 breast -14.4% | MDA-MB-435 melanoma 2.46% | MCF7 breast 5.36% | HCC-2998 colon 4.55% | KM12 colon 3.53%

CCOC(=O)c1[nH]cc2c1CCc1sc(Nc3ccccn3)nc1-2
inactive: T-47D breast 55.4% | BT-549 breast 79.4% | MDA-MB-435 melanoma 86.2% | MCF7 breast 57.1% | HCC-2998 colon 94.6% | KM12 colon 64.3%

O=c1cc(CP(=O)(O)O)c2cc(O)c(-c3ccccc3)cc2o1
inactive: T-47D breast 101% | BT-549 breast 108% | MDA-MB-435 melanoma 99.2% | MCF7 breast 96.9% | HCT-116 colon 108% | HCC-2998 colon 102% | KM12 colon 105%

Cc1c2ncccc2nc2[nH]c3ccc(OCCN(C)C)cc3c12
active: MCF7 breast 3.49%
inactive: T-47D breast 32.3% | BT-549 breast 63.2% | MDA-MB-435 melanoma 36.8% | HCT-116 colon 12.6% | HCC-2998 colon 53.3% | KM12 colon 20.9%

COc1cc(/C=C/C(=O)c2cc(OC)c(OC)c(OC)c2)ccc1Oc1nc2c(c(=O)n(C)c(=O)n2C)n1C
active: T-47D breast -16.1% | BT-549 breast -57.7% | MDA-MB-435 melanoma -44% | MCF7 breast 0.476% | HCT-116 colon -80.6% | HCC-2998 colon -85.9% | KM12 colon -62.1%

COC(=O)c1c2c(c[n+]([O-])c1C)C(=O)C=C(NCc1ccccc1)C2=O
active: T-47D breast -47.7% | BT-549 breast -87.3% | MDA-MB-435 melanoma -86.5% | MCF7 breast -57.3% | HCT-116 colon -79.5% | HCC-2998 colon -89.5% | KM12 colon -83.2%

C=C(C)[C@@H]1CC[C@]2(CO)CC[C@]3(C)[C@H](CC[C@@H]4[C@@](C)(CCCN)[C@H](C(=C)C)CC[C@]43C)[C@@H]12
active: T-47D breast -40.5% | BT-549 breast -92.8% | MDA-MB-435 melanoma -97% | SW-620 colon -89.5% | MCF7 breast -89.3% | HCC-2998 colon -80.1% | KM12 colon -79.6%

Cc1cc(N2CCN(CC(=O)Nc3ccc4c(ccn4Cc4ccccc4)c3)CC2)nc(N2CCOCC2)n1
inactive: T-47D breast 59.6% | BT-549 breast 81.5% | MDA-MB-435 melanoma 92.9% | MCF7 breast 79.8% | HCT-116 colon 72.5% | HCC-2998 colon 119% | KM12 colon 91.3%

O=C1C(Cl)=C(Nc2ccccc2)C(=O)c2ccccc21
active: T-47D breast -2.5% | BT-549 breast -94.7% | MDA-MB-435 melanoma -97.7% | MCF7 breast -58% | HCT-116 colon -96.2% | HCC-2998 colon -15.6%
inactive: KM12 colon 46.9%

C/C(=C(\c1ccc(OCCN2CCCCCC2)cc1)c1ccc(OC(=O)c2ccccc2)cc1)c1ccc(Cl)cc1
inactive: T-47D breast 42.6% | BT-549 breast 68.5% | MDA-MB-435 melanoma 56% | MCF7 breast 14.5% | HCT-116 colon 17.9% | HCC-2998 colon 60.7% | KM12 colon 32.1%

C/C(Cc1ccc(Cl)cc1)=C(\c1ccc(OCCN2CCCCCC2)cc1)c1ccc(OC(=O)c2ccccc2)cc1
active: MCF7 breast 9.46% | HCT-116 colon -64.8%
inactive: T-47D breast 46.3% | BT-549 breast 56.2% | MDA-MB-435 melanoma 47.6% | HCC-2998 colon 23.8% | KM12 colon 32%

N#Cc1c(-c2cccc(Cl)c2)cc(-c2cccnc2)[nH]c1=O
active: MDA-MB-435 melanoma 2.97%
inactive: T-47D breast 87.3% | BT-549 breast 72.5% | MCF7 breast 48.2% | HCC-2998 colon 98.6% | KM12 colon 65.6%

O=[N+]([O-])c1c(O)c(Cl)cc(Cl)c1Cl
inactive: T-47D breast 97.6% | BT-549 breast 106% | MDA-MB-435 melanoma 114% | MCF7 breast 98.8% | HCT-116 colon 100% | HCC-2998 colon 96.5% | KM12 colon 112%

Cc1cc(C(=O)CCCC(=O)c2cc(C)c(O)c(C)c2)cc(C)c1O
inactive: T-47D breast 84.6% | BT-549 breast 112% | MDA-MB-435 melanoma 101% | MCF7 breast 86.5% | HCT-116 colon 86.8% | HCC-2998 colon 46% | KM12 colon 102%

C=CN(C(=O)N1CCN(c2cc3c(cc2F)c(=O)c(C(=O)O)cn3C2CC2)CC1)c1nc(-c2ccc(Cl)cc2)cs1
inactive: T-47D breast 76.2% | MDA-MB-435 melanoma 74.8% | SW-620 colon 93.9% | MCF7 breast 51.3% | HCT-116 colon 24.1% | HCC-2998 colon 95.9% | KM12 colon 61.8%

CN(C)c1ccc([C@@H](C(=O)Nc2cccc([N+](=O)[O-])c2)N(C(=O)c2cc3ccccc3[nH]2)c2cccc([N+](=O)[O-])c2)cc1
inactive: T-47D breast 84% | MDA-MB-435 melanoma 108% | SW-620 colon 98.7% | MCF7 breast 89.6% | HCC-2998 colon 107% | KM12 colon 103%

CN1CC(c2ccc(Br)cc2)C(C(=O)c2ccc(Br)cc2)C12C(=O)Nc1ccccc12 (stereo not drawn)
inactive: T-47D breast 49.5% | MDA-MB-435 melanoma 78.9% | SW-620 colon 72% | MCF7 breast 62.4% | HCT-116 colon 39.7% | HCC-2998 colon 84.5% | KM12 colon 75%
